This is a sample that favours compounds with a hit; in the whole collection about 1.3% have one here.
SRC3 inh: inhibitors of human steroid receptor coactivator 3 (SRC3) | HEK293 GAL4-SRC3 luciferase reporter, luminescence | inhibition, % at 3.6 µM | actives 0.17% (n = 360,000) | AID 588352;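 active = inhibition above a per-campaign cutoff, the mean of all compounds plus 3 SD, cut at about 60% in these data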;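 also: 0% = DMSO-treated cells and 100% = gossypol-treated cells at 36 µM; higher means less SRC3-driven luciferase light from the GAL4 reporter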
LRH-1 inv ag: inverse agonists of human LRH-1 (NR5A2) | O00482 | HEK293T StAR-luciferase reporter, LRH-1 transfected, 24 h | inhibition, % at 3.6 µM | actives 0.13% (n = 360,000);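 active = inhibition above the mean inhibition of all tested compounds plus 3 SD, cut at about 73% in these data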;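 also: 0% = DMSO wells and 100% = reporter-only cells lacking LRH-1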
SRC1 inh: human NCOA1 inhibition; Q15788; HEK293 GAL4-SRC1 luciferase reporter, luminescence; inhibition, % at 3.6 µM; actives 0.12% (n = 360,000);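 active = inhibition above the campaign mean plus 3 SD, with each screening campaign given its own cutoff, cut at about 60% in these data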;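 also: 0% = DMSO treated cells and 100% = gossypol at 36 µM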
Gli-Sufu antag: blocks Gli-Sufu signaling in a luciferase reporter; inhibition, % at 5 µM; Sufu-KO-LIGHT fibroblasts, Gli luciferase reporter luminescence; actives 0.74% (n = 340,000);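 active = inhibition above about 55%, limit read from the data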;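 also: 0% = DMSO-treated cells and 100% = wells with medium but no cells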
SRC2 inh: human SRC2 (NCOA2) inhibition. Q15596. actives 0.17% (n = 370,000). inhibition, % at 9 µM. AID 651957. HEK293 GAL4-SRC2 luciferase reporter, luminescence;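 active = inhibition above the mean inhibition of all tested compounds plus 3 SD, set per campaign, cut at about 52% in these data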;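 also: 0% = DMSO treated cells and 100% = cells given Gossypol at 36 µM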
NR2F2 inh: NR2F2 (human) inhibition, primary screen | P24468 | actives 0.7% (n = 370,000) | inhibition, % at 8.6 µM | HEK293T NGFI-A luciferase reporter, luminescence;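 active = inhibition above a per-plate cutoff, mean inhibition of test wells between control levels plus 3 SD, cut at about 38% in these data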;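 also: cells cotransfected with COUP-TFII expression vector driving the NGFI-A reporter; 0% = median of COUP-TF2 test wells and 100% = reporter-only cells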
VP16 Luc counter: inhibits VP16 reporter, flagging COUP-TFII antagonist hits | shares compounds with NR2F2 inh | HEK293 Gal4-VP16 luciferase reporter, luminescence | inhibition, % at 8.5 µM | actives 25% (n = 2,500); in the data active = inhibition above about 13%
NR2F2 inh conf: COUP-TFII (NR2F2) inhibition, confirmation assay; inhibition, % at 8.5 µM; shares compounds with NR2F2 inh; HEK293 NGFI-A luciferase reporter, luminescence; actives 45% (n = 2,500); AID 687008;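 active = mean inhibition over three repeats above a set limit taken from the earlier primary screen, cut at about 38% in these data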;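 also: 100% = cells given the luciferase reporter alone without the COUP-TF2 vector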
* marks the source's active call; other numbers are inactive results.

CCN(CC)C(=O)c1ncn2c1C(=O)N[C@H](C)C2 was read as SRC2 inh -4.7 and NR2F2 inh 5.5.
`COc1ccc(CC(=O)NCC2CCN(C(=O)C(=O)c3cc4ccccc4o3)CC2)cc1` gave SRC2 inh 2.2 and NR2F2 inh 10.5.
`CCC(NC(=O)c1cccc2c1C(=O)N(Cc1cccnc1)C2)c1ccccc1` (stereo not drawn) gave SRC2 inh 11.1 and NR2F2 inh 9.7.
Nc1nc2ccccc2cc1C(=O)NCc1ccc(Cl)cc1Cl was read as LRH-1 inv ag 23.9.
Screening Cc1cc(C)cc(Oc2ccc(N)cc2)c1 returned SRC3 inh 5.4, LRH-1 inv ag 32.2, SRC1 inh -17.4, Gli-Sufu antag 0.9, SRC2 inh 24.4, NR2F2 inh 50.7*, VP16 Luc counter 19.6* and NR2F2 inh conf 24.3.
`COCCCNC(=O)c1nnn2c1nc(N)c1cc(Cl)ccc12` gave SRC2 inh -36.8 and NR2F2 inh -15.8.
Screening O=NN(CCc1ccncc1)c1ccc(OCc2ccccc2)cc1 returned SRC3 inh 25.6, LRH-1 inv ag 57.6, SRC1 inh 2.3, Gli-Sufu antag 48.4, SRC2 inh 26.8, NR2F2 inh 50.8*, VP16 Luc counter -2.9 and NR2F2 inh conf 44.9*.
O=C(Nc1ccc(S(=O)(=O)N2CCOCC2)cc1)c1ccc(CN2CCc3ccccc3C2)cc1 was read as Gli-Sufu antag -10.9.
`CC(C)c1ccc(N2C(=O)C3C4C=CC(CC4)C3C2=O)cc1` (stereo not drawn) gave SRC3 inh -6.3, LRH-1 inv ag 6.9, SRC1 inh 9.5, Gli-Sufu antag 4.4, SRC2 inh 20.8 and NR2F2 inh 4.6.
For NC(=O)CC(NC(=O)c1ccc(Br)cc1)c1ccc(N2CCN(c3ccccc3)CC2)c([N+](=O)[O-])c1 (stereo not drawn) the results were SRC3 inh -9.7, LRH-1 inv ag 17.1, SRC1 inh 9.3, Gli-Sufu antag 10.4, SRC2 inh -7.6 and NR2F2 inh 5.1.
COC(=O)C1=C(C)N(Cc2cccc(C(F)(F)F)c2)C(=NCc2ccc(C(F)(F)F)cc2)NC1c1cccc(C(F)(F)F)c1 (stereo not drawn) was read as SRC2 inh -22.8 and NR2F2 inh -6.4.
O=C(NCCc1ccccc1)OCc1cn(-c2ccc(F)c(F)c2)nn1 was read as SRC2 inh 3.6 and NR2F2 inh 0.7.
Screening CC1(C)CCC(C)(C)c2cc(NC(=O)c3ccc(C(=O)O)cc3)ccc21 returned SRC2 inh 9.7 and NR2F2 inh -14.3.
`CNC(=O)CCc1nc(-c2ccc(C(C)(C)C)cc2)no1` gave SRC3 inh -69.5, LRH-1 inv ag -89.4, SRC1 inh -77.8, Gli-Sufu antag 24.1, SRC2 inh 1.9 and NR2F2 inh -14.2.
Screening COC(=O)[C@]12C[C@H](CC(=O)NCC3CCCCC3)C(=O)N(Cc3ccccc3)C1=C[C@H](C(C)(C)C)O[C@@H]2C returned SRC2 inh -19.3 and NR2F2 inh 12.0.
`O=C(O)[C@H](Cc1ccccc1)NC(=O)[C@H]1O[C@@H](n2ccc(=O)[nH]c2=O)[C@H](O)[C@@H]1O` gave SRC2 inh -6.4 and NR2F2 inh 0.2.
Cn1c(SCC(=O)NCc2ccc3c(c2)OCO3)ncc(C(=O)Nc2ccc(F)cc2)c1=O was read as SRC3 inh -7.5, LRH-1 inv ag 11.1, SRC1 inh -12.0, Gli-Sufu antag 13.6, SRC2 inh -48.6 and NR2F2 inh -15.3.
COc1cc(-c2cnc3c(NC=O)cc(-c4cccc(C(F)(F)F)c4)cn23)cc(OC)c1OC was read as SRC3 inh 12.1, LRH-1 inv ag -2.0, SRC1 inh 2.7, SRC2 inh 3.7, NR2F2 inh 40.6*, VP16 Luc counter 1.8 and NR2F2 inh conf 27.1.
Screening CC1=CC(=O)C(C(C)C)=C/C1=N\OS(=O)(=O)c1ccc(F)cc1 returned NR2F2 inh 91.7*, VP16 Luc counter 28.8* and NR2F2 inh conf 15.1.
O=C(Nc1ccc(S(=O)(=O)N2CCCC2)cc1)c1ccc(OCC2CCCO2)cc1 (stereo not drawn) was read as SRC3 inh -4.7, LRH-1 inv ag 23.7, SRC1 inh -16.2, Gli-Sufu antag 1.9, SRC2 inh 22.4, NR2F2 inh 38.4*, VP16 Luc counter -2.1 and NR2F2 inh conf 17.5.
Cc1cccc(CN2CCSCCS2(=O)=O)c1 was read as SRC2 inh 2.3 and NR2F2 inh -16.5.
For Nc1ncnc2c1ncn2[C@@H]1O[C@H](C(=O)N[C@@H](CCc2ccccc2)C(=O)N2CCN(C(=O)C(F)(F)F)CC2)[C@@H](O)[C@H]1O the results were SRC2 inh -4.4 and NR2F2 inh -2.6.
For Cn1nnnc1SCc1nc2scc(-c3ccc(Cl)cc3)c2c(=O)[nH]1 the results were SRC3 inh 10.3, LRH-1 inv ag 18.2, SRC1 inh 14.1, Gli-Sufu antag 1.6, SRC2 inh -4.5, NR2F2 inh 46.3*, VP16 Luc counter -8.8 and NR2F2 inh conf 14.6.
O=C(Nc1cccc(O)c1)c1cc(-c2ccccc2Cl)on1 was read as SRC3 inh -8.5, LRH-1 inv ag -10.3, SRC1 inh -18.8, Gli-Sufu antag -28.7, SRC2 inh 30.9, NR2F2 inh 60.5*, VP16 Luc counter -11.9 and NR2F2 inh conf 10.1.

Source: PubChem (several laboratories)
